Among the data in PubChem BioAssay (NCI) are growth values, retold here.

The panel holds about 83,000 compounds, 20% with a hit somewhere; the sample as a whole holds those more often.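 Cell lines were cultured in 96-well plates, exposed to a single compound concentration, and assessed for percent growth 48 hours later.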 Values without a mark were called inactive. Calls of active or inactive are those of the source. The calls were made as follows: active = growth percent below 10; inactive = the rest.

For the test, the system named is MDA-MB-468 breast. The test can be described thus: NCI-60 one-dose screen, 48 h (100 = growth as untreated, 0 = no growth, -100 = all killed). Particulars: 10 µM unless noted.
For `CC(=O)C1CCC2C3CC(C)=C4CC(O)CCC4(C)C3CCC12C` (stereo not given), the growth is 109%.

In the case of `Cc1cc(=O)n2nnc3c4ccccc4ccc3n12`, the growth was 15.5%.

In the case of `CC1(C)OC2C(CO)OC(n3ccc(=O)[nH]c3=O)C2O1` (stereo not given), the growth is 127%.

On to `CCOC(=O)c1ccc(Nc2sc(C(=O)c3ccc(Br)cc3)c(N)c2C#N)cc1`, for which the growth is 1.55% (active).

For the molecule `FC(F)(F)c1cccc(Nc2nc3ccccc3nc2Nc2cccc(C(F)(F)F)c2)c1`, the growth was -12.9% (active).

On to `ClCC(Cl)C1CCC(Cl)C(Cl)C1` (stereo not given), for which the growth is 114%.

As for `COc1ccc2oc(=O)cc(Cn3cc(Cn4cnc5c4c(=O)n(C)c(=O)n5C)nn3)c2c1`, the growth was 101%.

For the molecule `COc1ccc(/C=C/C(=O)c2ccc(NC(=O)CSc3nnc(-c4ccc(OC)c(OC)c4)n3-c3ccccc3)cc2)cc1`, the growth was 60.2%.

In the case of `Cc1ccc(C(=O)CC(=O)C(F)(F)C(F)(F)C(F)(F)F)s1`, the growth is 102%.

For the molecule `CCCCCCCCCCC1OC(C)CC(C)O1` (stereo not given), the growth is 98.5%.

`COc1cc(C2CC(=O)c3ccccc3N2)cc(OC)c1OC` (stereo not given): the growth is 90.5%.

With `C[C@@H]1CN(c2cnc(C(=O)Nc3cc(F)cc4cccnc34)cn2)C[C@H](C)N1`, the growth was 3.8% (active).

As to `O=c1cc(N/N=C/c2ccc(F)cc2)c2cc(Cl)ccc2[nH]1`, the growth is 73%.

With `CCCCCCCCCCCCCCCCOCCCOP(=O)(O)C1CCCN(O)C1=O` (stereo not given), the growth was -7.42% (active).

For the molecule `CC(C)(C)CC(C)(C)Nc1c(-c2ccc3c(c2)OCO3)nc2cnccn12`, the growth is 95.2%.

Regarding `Cn1cc(-c2csc(-c3c[nH]c4ccc(Br)cc34)n2)c2cnccc21`, the growth is -70.5% (active).

Take `O=C1CC23OC(C(O)c4ccccc4N12)C1C(c2ccccc2)=NOC13` (stereo not given): the growth was 40.9%.

Consider `C#CCOc1ccc(C2=NN(CCCC)C3N=C(Cl)c4ncn(CCCC)c4N23)cc1OCC#C` (stereo not given), for which the growth was 80.4%.

Take `O=C1OC(c2ccc(-c3ccccc3)cc2)=C/C1=C/c1cccs1`: the growth was -47.5% (active).

`C/C(=C\c1ccc2ccccc2c1)[N+](=O)[O-]`: the growth was -22.8% (active).

As for `Cn1c(NCCc2ccc(O)c(O)c2)nc2c1c(=O)n(Cc1ccc(Cl)c(Cl)c1)c(=O)n2C`, the growth is 49.4%.

As for `Cc1nc2cc(Nc3nc(Nc4ccc(F)cc4)nc(-c4ccc(Cl)cc4)n3)ccc2n1Cc1ccccc1`, the growth was 74.3%.

Take `CS(=O)(=O)c1ccc(-c2[nH]c3ccc(F)cc3c2/C=N/NC(N)=S)cc1`: the growth is 8.01% (active).

With `CSc1nn(-c2ccccc2)c2ncnc(Oc3ccc(C)cc3)c12`, the growth was 93.2%.

With `C#Cc1cccc(Nc2ncnc3ccc(-c4cnc(Cl)c(NS(C)(=O)=O)c4)cc23)c1`, the growth was -78.8% (active).

As for `Cc1cccc(Cl)c1NC(=O)c1cnc(Nc2cc(N3CCOCC3)cc(S(C)(=O)=O)c2)s1`, the growth is 26.7%.

Consider `S=c1nc(CS)[nH]c2ccccc12`, for which the growth was 103%.

`CSc1nc(-c2cccs2)c2c(N)[nH]nc2n1`: the growth is 117%.

In the case of `Cc1nc2c(c(N3CCCc4ccccc43)n1)CCC2`, the growth is 8.12% (active).

For the molecule `CN[C@]12CC3(C=CC(=O)C=C3)O[C@@]1(Cc1ccc(OC)cc1)N(C)C(=O)N2`, the growth is 36.4%.

Consider `CC(=O)OCC1CCC(COC(C)=O)CC1` (stereo not given), for which the growth was 110%.

Consider `O=C(Cn1cc(CSc2nc3ccccc3o2)nn1)Nc1ccc(F)cc1F`, for which the growth was 104%.

`Cc1cccc(/C=N/Nc2cc(C)c3cccc(C)c3n2)n1`: the growth is 88.7%.

Take `Nc1nc2c3ccncc3cc(-c3cccc(Cl)c3)c2c2cnccc12`: the growth was 36.6%.

On to `O=C(/C=C/c1ccc(Cl)nc1)c1ccc(Cl)cc1Cl`, for which the growth is 91.5%.

Regarding `Cc1c([N+](=O)[O-])cc(C(C)(C)C)cc1[N+](=O)[O-]`, the growth is 90.6%.

As for `O=C(O)c1ccc(-n2cc(/C=N/Nc3ccc(Cl)cc3Cl)c(-c3ccccc3)n2)cc1`, the growth is 79.7%.

Consider `CC(C)(C)OC(=O)Nc1ccc2c(c1)C(NC(=O)Nc1cccc(C#N)c1)CC(C)(C)O2` (stereo not given), for which the growth is -5.73% (active).

Turning to `O=c1c2c(O)cccc2oc2c3c(cc(O)c12)O[C@H]1OC=C[C@@H]31`, the growth is 30.2%.

As for `CS(=O)(=O)c1ccc(N/N=C/c2c(-c3ccc(S(C)(=O)=O)cc3)[nH]c3ccc(F)cc23)cc1`, the growth is 64.3%.
